Legend:
[1] = target: T1, Aspartate--tRNA(Asp/Asn) ligase (Mycobacterium tuberculosis (strain ATCC 25618 / H37Rv)) (UniProt P9WFW3); test: Assay for Asp RNA synthetase-1 from Mycobacterium tuberculosis; assay type: functional; design: scale not given: direction of the effect not stated beside the values; settings: 30 µM; further: in the data most compounds retested in dose-response had high values
T1 sequence (whole entry): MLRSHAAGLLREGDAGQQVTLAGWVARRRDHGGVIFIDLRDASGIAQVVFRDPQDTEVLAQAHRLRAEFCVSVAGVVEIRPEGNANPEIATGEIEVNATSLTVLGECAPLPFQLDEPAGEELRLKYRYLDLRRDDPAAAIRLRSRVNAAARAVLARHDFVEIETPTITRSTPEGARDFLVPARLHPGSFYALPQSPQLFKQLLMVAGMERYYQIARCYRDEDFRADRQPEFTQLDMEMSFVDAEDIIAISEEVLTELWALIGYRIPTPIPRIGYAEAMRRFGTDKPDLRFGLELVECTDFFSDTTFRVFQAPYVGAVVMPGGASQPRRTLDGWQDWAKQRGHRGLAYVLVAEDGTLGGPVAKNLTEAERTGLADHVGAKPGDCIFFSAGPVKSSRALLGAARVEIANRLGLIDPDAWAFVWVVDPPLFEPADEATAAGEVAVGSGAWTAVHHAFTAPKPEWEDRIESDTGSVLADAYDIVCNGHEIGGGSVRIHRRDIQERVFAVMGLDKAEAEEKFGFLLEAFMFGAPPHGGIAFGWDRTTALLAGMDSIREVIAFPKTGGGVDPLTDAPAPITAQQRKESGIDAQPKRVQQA

[2] = target: Shiga toxin 2 (Escherichia coli O157:H7) (UniProt P09385+P09386); test: E. coli 0.157:H7 Shiga Toxin SOP - stx2 screening assay; assay type: functional; design: scale not given: direction of the effect not stated beside the values; settings: 30 µM

Structure (SMILES): Cc1noc(C)c1CN1CC2(CCN(C(=O)c3cscn3)CC2)CC1=O
- Percent Effect [1]: 6.36%
- Percent Effect [2]: -13.6%

Structure (SMILES): CS(=O)(=O)N1CCC(C(=O)NC(Cc2ccsc2)c2nccs2)CC1 (stereo unspecified)
- Percent Effect [1]: -5.91%
- Percent Effect [2]: 16.3%

Structure (SMILES): O=C(Cc1cccc(F)c1)NCCNCc1ccc2c(c1)CCO2
- Percent Effect [1]: -0.182%
- Percent Effect [2]: -76.4%

Structure (SMILES): Cc1cc(C[S+]([O-])CC(=O)NCc2cccs2)no1 (stereo unspecified)
- Percent Effect [1]: -0.395%
- Percent Effect [2]: 9.34%

Structure (SMILES): CCOC(=O)C1CCN(C(=O)Cn2ccc3cc(Br)ccc32)CC1
- Percent Effect [1]: -2.06%
- Percent Effect [2]: -21.9%

Structure (SMILES): CN(C)S(=O)(=O)N1CCC2(COCc3cnc(-c4ccccc4)nc32)C1 (stereo unspecified)
- Percent Effect [1]: -4.48%
- Percent Effect [2]: -12.6%

Structure (SMILES): COc1cccc(F)c1C(=O)N1C[C@@H](CN(C)CCO)[C@@H](CO)C1
- Percent Effect [1]: -0.268%
- Percent Effect [2]: -11.4%

Structure (SMILES): O=C(CCCc1cn[nH]c1)N1CCOCC(O)C1 (stereo unspecified)
- Percent Effect [1]: 5.55%
- Percent Effect [2]: 5.53%

Structure (SMILES): CSCC(CCO)NC(=O)Nc1cc(C)ccc1C (stereo unspecified)
- Percent Effect [1]: 6.04%
- Percent Effect [2]: -16.3%

Structure (SMILES): COc1cccc2c1OCC(NC(=O)NCc1cccs1)C2 (stereo unspecified)
- Percent Effect [1]: 1.53%
- Percent Effect [2]: 3.63%

Structure (SMILES): Cc1nnc(N2CCC(CNC(=O)OC(C)(C)C)CC2)c(C#N)c1C
- Percent Effect [1]: -0.115%
- Percent Effect [2]: 34.8%

Structure (SMILES): COc1c(CNC2CCc3cc(F)ccc32)c(C)nn1C (stereo unspecified)
- Percent Effect [1]: -5.95%
- Percent Effect [2]: 7.74%

Structure (SMILES): N#Cc1cccnc1NCc1cccnc1N1CCC(C(N)=O)CC1
- Percent Effect [1]: 4.47%
- Percent Effect [2]: -10.3%

Structure (SMILES): CC(C)Cc1cc(C(=O)NCc2nnc[nH]2)[nH]n1
- Percent Effect [1]: 1.11%
- Percent Effect [2]: 2.04%

Structure (SMILES): CC(C)(CNC(=O)OC(C)(C)C)NC(=O)C1CC(=O)N(C2CC2)C1 (stereo unspecified)
- Percent Effect [1]: 3.37%
- Percent Effect [2]: -23.3%

Structure (SMILES): N#Cc1ccc(CN2CCN(C(=O)C3CCC3)[C@@H]3CS(=O)(=O)C[C@@H]32)cc1
- Percent Effect [1]: -2.41%
- Percent Effect [2]: -34.5%

Structure (SMILES): COCCCNC(=O)CN(C)C(=O)c1cc(C)sc1C
- Percent Effect [1]: -2.19%
- Percent Effect [2]: 10.4%

Structure (SMILES): Cc1cc(CN2CCCC2c2c(C)nn(C)c2Cl)no1 (stereo unspecified)
- Percent Effect [1]: -1.57%
- Percent Effect [2]: 8.59%
